Data published in PubChem BioAssay AID493085 (Broad Institute, 2011).
Among all 2,400 compounds or so, about 360 (15%) were called active. Inconclusive results (about 5%) are left out.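 How the source made its calls: active means falling-signal curve with half-maximal concentration at or below ten times the top tested dose; inconclusive means flat fit at 30 to 70% inhibition, or poor fit; inactive means signal rise, flat within 30%, or potency beyond limit.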 A selection follows. Potency and affinity values are given separately.

test: Tet-On RFP internal-standard readout, HSF1 screen, dose response, cell-based, NIH3T3 R4, HSE-GFP and Tet-On RFP, cherry-pick, set 3 (AID 493085); settings: NIH3T3 R4 HSE-GFP/Tet-RFP reporter, fluorescence, 48 h; series mostly up to 19.5 µM;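 further: cells heat shocked 2 h at 42 °C with doxycycline to induce reporters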

outcome, inactive:
CSc1ccccc1NC(=O)C1=CC(c2ccc(C)cc2)=NS(=O)(=O)N1C, CCOc1ccc(NC(=S)Nc2ccc(OC(F)(F)F)cc2)cc1, Cc1[nH]c(=O)c(C#N)cc1-c1csc(-c2ccccc2)n1, COC(=O)CCC(=O)NNC(=O)c1cccc(Br)c1, COc1ccccc1CCC(=O)OCC(=O)Nc1cccc(S(=O)(=O)N2CCOCC2)c1, CCOC(=O)C1=C(C)N(CCC(=O)O)C(=O)NC1c1ccccc1Cl (stereo not given), COc1ccc(/C=C(\C#N)C(=O)Nc2cc(C)c(Cl)cc2OC)cc1O, CSc1nccn1C(=O)c1ccccc1[N+](=O)[O-], Cc1ccc(-n2cc(C(=O)c3ccccc3O)cn2)cc1, O=C(CSc1nc2ccccc2s1)N/N=C/c1ccccc1C(=O)O, CC(C)c1ccccc1-n1c(-c2cccnc2)n[nH]c1=S, COc1ccccc1NC(=O)Cn1c(=O)c(N(C)C)c(N)n(C)c1=O, COCCn1c(=O)[nH]c2cc(C(=O)NC3CCCCCC3)ccc2c1=O, COc1cccc(NC(=O)CCSc2nnc3scc(-c4ccccc4)n23)c1, CCCC(NC(=O)COc1cc2c(c3oc(=O)cc(C)c13)CCC(C)(C)O2)C(=O)O (stereo not given), CC(C(=O)NC1CC(C)(C)NC(C)(C)C1)c1ccc([N+](=O)[O-])cc1 (stereo not given), CC(=O)c1cccc(NC(=O)CN2C(=O)c3ccccc3C2=O)c1, CCOc1ccc(/C=N/NC(=O)c2ccc(Cn3cc([N+](=O)[O-])cn3)o2)cc1, NC(=S)N/N=C1\CC(n2nnnc2-c2ccccc2Cl)C2COC1O2 (stereo not given), COc1ccc(/C=N/Nc2nc(C)cc(=O)[nH]2)cc1OC, COc1ccc(-c2nc(CNS(=O)(=O)c3ccc(OC)c(OC)c3)cs2)cc1, Cc1cccc(N2CCN(Cc3nc(-c4ccccc4Cl)oc3C)CC2)n1, Oc1ccc(Br)cc1/C=N/Nc1ccccn1, O=C(N/N=C/c1ccccn1)c1ccc([N+](=O)[O-])cc1, CCOC(=O)C[n+]1c(C)csc1C, CCOc1ccc(NC(=O)C(C)NS(=O)(=O)c2ccc(NC(C)=O)cc2)cc1 (stereo not given), Cc1ccc(Cn2c(Sc3ncccn3)nc3c2c(=O)[nH]c(=O)n3C)cc1, Cc1nccn1Cc1cccc2ccccc12, CC(=O)NCCNC(=O)c1ccc(CSc2nc3ccccc3s2)cc1, Cc1cc(=O)[nH]c2c1c(=O)[nH]n2C1CC(C)N(C)CC1C (stereo not given), C=CCOCCN(CCOCC=C)C1=NS(=O)(=O)c2ccccc21, NS(=O)(=O)c1ccc(CCNCC#Cc2ccccc2)cc1, Cc1cc(OCC(=O)NCCc2ccc(S(N)(=O)=O)cc2)c2c(C)cc(=O)oc2c1, CCn1cc(C(=O)NCCCN2CC(C)CC(C)C2)c(=O)c2cc(S(=O)(=O)N(C)C)ccc21 (stereo not given), O=C(N1CCOCC1)C12CCC3CC(CC(C3)C1)C2, CCCS(=O)(=O)c1cnc(C2COc3ccccc3O2)nc1N (stereo not given), C=CCn1c(C)nnc1SCC(=O)Nc1nc(C)c(C(=O)N(C)C)s1, O=C1CC(N2CCCCC2)C(=O)N1c1ccccc1 (stereo not given), Cc1ccc(-n2nc3c(=O)n(CCCC(=O)N4CCC(C(N)=O)CC4)nc(C)c3c2C)cc1, O=S(=O)(Nc1ccc2c(c1)OCCO2)c1cccs1, CC1C(=O)C(C)C(c2ccco2)NC1c1ccco1 (stereo not given), Nc1nc2n(c1C(=O)c1ccccc1)CCC2, COc1ccc(N2CCN(CC(O)COCCOc3ccc(Br)cc3)CC2)cc1 (stereo not given), CC(C)(C)c1ccc(-c2nnc3sc(-c4ccccn4)nn23)cc1, Cn1c(C(=O)O)c(CC(=O)Nc2ccc3c(c2)OCCO3)c2ccccc21, CCCS(=O)(=O)N1CCCC(C(=O)N2CCC(Cc3ccccc3)CC2)C1 (stereo not given), CC(=O)Nc1ccc(-c2nnn(CC(=O)Nc3ccc4c(c3)OCO4)n2)cc1Cl, O=C1Cc2ccccc2C(=O)N1c1cccc(Cl)c1, CC(C)CNC(=O)C1CCN(Cc2ccc(OCc3ccccc3)cc2)CC1, COc1cc(NC(=O)c2cc3cccc(OC)c3o2)cc(C(=O)Nc2cccc(C(F)(F)F)c2)c1, CN(CC(=O)Nc1cccc(F)c1)CC(=O)Nc1cccc(S(N)(=O)=O)c1, COc1ccc(CN(C)C(=O)c2cc(S(=O)(=O)N3CCOCC3)ccc2N2CCCC2)cc1, COc1ccc(S(=O)(=O)Nc2ccccc2C(=O)N2CCOCC2)cc1Cl, Cc1noc(NS(=O)(=O)c2ccc(N3Cc4ccccc4C3=O)cc2)c1C, CCCCN1C=CC(=C2C(=O)c3ccccc3C2=O)C=C1, Fc1ccccc1NC(=S)Nc1ccc(CN2CCOCC2)cc1, COC(=O)C1CCN(C(=O)c2sc3nc(-c4ccccc4)cn3c2C)CC1, CCOC(=O)c1sc2nc3c(cc2c1N)COC(C(C)C)C3 (stereo not given), CCOC(=O)c1n[nH]c(=O)c2ccccc12, CCCn1c(SCC(=O)c2c(C)[nH]c(C)c2C(=O)OCC)nc2ccccc21, Cc1cccc(Nc2nc(-c3ccc4c(c3)OCCO4)cs2)c1, COc1cccc(-n2nnc3c(=O)n(Cc4ccccc4Cl)cnc32)c1, Nc1nc(Cl)nc(N(c2ccccc2)c2ccccc2)n1, CCOC(=O)Cn1c(CCC(=O)O)ccc1-c1ccc(F)cc1, O=S(=O)(Nc1ccncc1)c1ccc(Cl)cc1, COc1ccc(S(=O)(=O)/C(C#N)=C/Nc2cccc(OC)c2)cc1, NC(=O)c1nsc(C(=O)N(c2cccc(F)c2)C(C(=O)NC2CCCC2)c2ccco2)c1N (stereo not given), COc1ccc(C(=O)N2CCN=C2SCc2cccnc2)cc1OC, CCN(C(=O)c1ccc2c(SCC(=O)O)c3c(nc2c1)CCC3)c1cc(Cl)ccc1OC, CC(/C=N\NC(=O)c1cc(C)oc1C)=C\c1ccccc1
